# In PubChem BioAssay (Tox21):
# Where “and” joins values, the source holds several entries; their conditions need not be identical. Equal values may be shown once. Records with an inconclusive call do not appear. Where a call stands in place of a potency, no number is given. Calls of active or inactive are those of the source. Unless noted, the call rests on the fitted dose curve; in most records, active means well fitted curve in the direction sought with a large enough effect in the repeat runs; inconclusive means weak or mixed curves; inactive means no such curve, though single readings can be large; an effect the other way counts as inactive or inconclusive.
# Experiments:
# [1] = qHTS assay for small molecules that induce genotoxicity in human embryonic kidney cells expressing luciferase-tagged ATAD5 (AID 651632); further: nearly all actives have a fitted effect of over 15% in size
# Outline: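 HEK293T cells carrying a luciferase reporter tagged to ATAD5 were exposed to compound or DMSO vehicle for 16 hr at 37C, 5% CO2. Amplite was added, and after 30 min at room temperature luciferase activity was read as a marker of ATAD5 induction.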
# [2] = qHTS assay for small molecule agonists of the p53 signaling pathway - cell viability (AID 651633; calls by dose curve; further: series mostly up to about 83 µM; nearly all actives have a fitted effect of over 30% in size)
# Outline: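 p53RE-bla cells, seeded at 4,000 per well and rested 5 h at 37 C/5% CO2, received compounds in DMSO for 16 h at 37 C. CellTiter-Glo was then added, and luminescence was read after 30 min at room temperature to gauge cytotoxicity.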
# [3] = qHTS assay for small molecules that induce genotoxicity in human embryonic kidney cells expressing luciferase-tagged ATAD5 - cell viability (AID 651634; calls by dose curve; further: nearly all actives have a fitted effect of over 25% in size)
# Outline: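 HEK293T cells expressing luciferase-tagged ATAD5 were exposed to compound or DMSO for 15.5 hr at 37C, 5% CO2. Viability was then read as live-cell protease activity by CellTiter-Fluor fluorescence after 30 min at 37C.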
# [4] = qHTS assay for small molecule disruptors of the mitochondrial membrane potential - cell viability (AID 720634; calls by dose curve;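 further: human HepG2 liver cancer cells; series mostly up to about 83 µM; nearly all actives have a fitted effect of over 20% in size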)
# Outline: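 HepG2 cells seeded overnight at 37 C, then exposed to compound or DMSO for 1 hr at 37 C, 5% CO2. m-MPI dye added, then CellTiter-Glo for 30 min at room temperature; viability read as ATP luminescence.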
# [5] = qHTS assay for small molecule disruptors of the mitochondrial membrane potential (AID 720635); further: potency means the concentration at half of the fitted maximal effect
# Outline: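 HepG2 cells (2,000/well) attached overnight at 37C, then took compound for 1 hr at 37C, 5% CO2. Mito-MPS dye was added for 30 min; fluorescence was read at 490/535 nm (monomers) and 540/590 nm (aggregates).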
# [6] = qHTS assay to test for compound auto fluorescence at 590 nm (red) in HepG2 cells (AID 720674)
# Outline: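 Compound auto-fluorescence is scored relative to Rose Bengal sodium, measured at 540/590 nm in live HepG2 cultures after 1 hr compound contact (37 C, 5% CO2).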
# [7] = qHTS assay to test for compound auto fluorescence at 535 nm (green) in HepG2 cells (AID 720675)
# [8] = qHTS assay to test for compound auto fluorescence at 460 nm (blue) in HEK293 cells (AID 720678)
# Outline: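 HEK293, 2,000 cells/well, 10% dialyzed FBS; attach 4-5 hr 37C; pin compound or DMSO; o/n 37C/5% CO2; fluorescence 405/460 nm; triamterene-equivalent units.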
# [9] = qHTS assay to test for compound auto fluorescence at 590 nm (red) in HEK293 cells (AID 720679)
# Outline: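 Intensity at 540nm excitation and 590nm emission is reported as Rose Bengal sodium-equivalent autofluorescence. Measurements followed overnight exposure (37C, 5% CO2) of HEK293 cells, 2,000 per well, to 23 nL compound.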
# [10] = qHTS assay to test for compound auto fluorescence at 535 nm (green) in HEK293 cells (AID 720680)
# [11] = qHTS assay to test for compound auto fluorescence at 460 nm (blue) in HEK293 cell free culture (AID 720681)
# Outline: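 Test compounds were pinned into cell-free culture medium (DMEM with 10% FBS) and fluorescence was read directly at Ex/Em 405/460 nm. Signals were expressed as fluorescence equivalents of triamterene, with DMSO vehicle as control.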
# [12] = qHTS assay to test for compound auto fluorescence at 535 nm (green) in HEK293 cell free culture (AID 720682)
# Outline: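 Read-out: 485/535 nm fluorescence intensity, calibrated against fluorescein. Medium only (DMEM + 10% FBS, no cells); test compound or DMSO vehicle added by pintool before plate reading.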
# [13] = qHTS assay to test for compound auto fluorescence at 590 nm (red) in HEK293 cell free culture (AID 720683)
# Outline: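 Tox21 10K library compounds were pinned into cell-free DMEM with 10% FBS and fluorescence was read at excitation 540 nm. Activity is expressed as Rose Bengal sodium equivalency.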
# [14] = qHTS assay to test for compound auto fluorescence at 590 nm (red) in HepG2 cell free culture (AID 720684)
# Outline: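 Measured in medium alone (MEM containing 10% FBS) following pintool addition of compound; emission at 590 nm with 540 nm excitation, referenced to Rose Bengal sodium.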
# [15] = qHTS assay to test for compound auto fluorescence at 460 nm (blue) in HepG2 cell free culture (AID 720685)
# Outline: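 Compound (23 nL) or DMSO pinned into cell-free MEM with 10% FBS; blue fluorescence read at 405/460 nm excitation/emission, expressed as auto-fluorescence equivalency to triamterene.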
# [16] = qHTS assay to test for compound auto fluorescence at 535 nm (green) in HepG2 cell free culture (AID 720686)
# [17] = qHTS assay to test for compound auto fluorescence at 460 nm (blue) in HepG2 cells (AID 720687)
# Outline: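 Cells (2,000/well in MEM with 10% FBS) attached overnight at 37 C, then were exposed to compound or DMSO for 1 hr at 37 C, 5% CO2. Fluorescence read at Ex/Em 405/460 nm, expressed as triamterene-equivalent signal.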
# [18] = biological target: Glucocorticoid receptor (Homo sapiens) (UniProt P04150); assay: qHTS assay to identify small molecule agonists of the glucocorticoid receptor (GR) signaling pathway (AID 720691; active means well fitted activation curve with a large enough effect in the signal ratio in the repeat runs, not every such curve was filed as active; the % refers to the signal ratio)
# Sequence of Glucocorticoid receptor (Homo sapiens) (P04150 whole entry, looked up): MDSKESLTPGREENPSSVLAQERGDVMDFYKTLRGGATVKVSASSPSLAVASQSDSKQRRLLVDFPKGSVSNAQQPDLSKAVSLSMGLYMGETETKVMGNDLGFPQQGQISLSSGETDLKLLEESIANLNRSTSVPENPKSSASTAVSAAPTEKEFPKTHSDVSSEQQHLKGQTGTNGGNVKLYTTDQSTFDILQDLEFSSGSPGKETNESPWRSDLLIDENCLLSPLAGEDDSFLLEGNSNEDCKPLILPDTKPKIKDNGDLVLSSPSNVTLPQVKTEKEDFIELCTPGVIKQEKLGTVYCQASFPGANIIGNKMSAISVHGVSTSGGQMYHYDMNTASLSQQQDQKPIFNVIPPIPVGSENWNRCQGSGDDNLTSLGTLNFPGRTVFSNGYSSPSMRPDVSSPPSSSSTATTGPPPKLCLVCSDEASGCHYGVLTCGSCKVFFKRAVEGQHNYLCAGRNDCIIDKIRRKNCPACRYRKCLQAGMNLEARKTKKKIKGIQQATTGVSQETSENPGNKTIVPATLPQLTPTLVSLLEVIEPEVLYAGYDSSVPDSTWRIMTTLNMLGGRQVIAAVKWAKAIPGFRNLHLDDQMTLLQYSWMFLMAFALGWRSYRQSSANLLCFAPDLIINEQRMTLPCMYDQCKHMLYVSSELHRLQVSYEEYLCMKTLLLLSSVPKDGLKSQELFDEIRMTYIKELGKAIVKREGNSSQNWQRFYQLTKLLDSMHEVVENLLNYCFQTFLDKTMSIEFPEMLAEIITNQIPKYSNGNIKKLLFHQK
# Outline: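 GR-bla HeLa cells (beta-lactamase reporter under glucocorticoid response element) were plated 4 h at 37 C/5% CO2, given compounds in DMSO, and incubated 18 h at 37 C. LiveBLAzer B/G FRET substrate was added for 2 h at room temperature, then fluorescence intensity read.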
# [19] = biological target: Glucocorticoid receptor (Homo sapiens) (UniProt P04150); assay: qHTS assay to identify small molecule antagonists of the glucocorticoid receptor (GR) signaling pathway (AID 720692; active means well fitted inhibition curve with a large enough effect in the signal ratio in the repeat runs, not every such curve was filed as active; the % refers to the signal ratio; further: potency means the concentration at half of the fitted maximal effect)
# Outline: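 GR-bla HeLa cells (beta-lactamase reporter under glucocorticoid response element) were pre-plated 4 h at 37 C, treated with compounds plus 5 nM dexamethasone (final) for 18 h, then read by LiveBLAzer B/G FRET fluorescence after 2 h.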
# [20] = qHTS assay for small molecule agonists of the p53 signaling pathway (AID 651631; calls by dose curve; further: nearly all actives have a fitted effect of over 15% in size)
# Outline: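 HCT-116 cells carrying a stable p53 response element–beta-lactamase reporter were plated, rested 5 h at 37 °C, then exposed to compound in DMSO for 16 h at 37 °C; reporter activity was read as FRET substrate fluorescence after 2 h at room temperature.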
SMILES,outcome [1],outcome [2],Potency [3],Potency [4],Potency [5],outcome [6],outcome [7],outcome [8],outcome [9],outcome [10],outcome [11],outcome [12],outcome [13],outcome [14],outcome [15],outcome [16],outcome [17],outcome [18],Potency [19],outcome [20]
C[Si]1(C)O[Si](C)(C)O[Si](C)(C)O[Si](C)(C)O1,inactive,inactive,inactive,inactive,inactive,inactive,inactive,inactive,inactive,inactive,inactive,inactive,inactive,inactive,inactive,inactive,inactive,–,–,–
C=CC[N+](C)(C)CC=C,inactive,inactive,inactive,inactive,inactive,inactive,–,inactive,inactive,inactive,inactive,inactive,inactive,inactive,inactive,inactive,inactive,inactive,inactive,–
CSc1ccc(Cl)cc1,inactive,inactive,inactive,inactive,inactive,inactive,inactive,inactive,inactive,–,inactive,inactive,inactive,inactive,inactive,inactive,inactive,inactive,inactive,–
Nc1ccc(Cl)c(N)c1,inactive,inactive,inactive,inactive,68.8 µM (active),inactive,–,inactive,inactive,–,inactive,inactive,inactive,inactive,inactive,inactive,inactive,–,–,–
Cc1ccc2ncccc2c1,inactive,inactive,inactive,inactive,inactive,inactive,inactive,inactive,inactive,–,inactive,inactive,inactive,inactive,inactive,inactive,inactive,inactive,inactive,–
C=CCc1ccc(OC)c(OC)c1,inactive,inactive,inactive,–,–,inactive,–,inactive,inactive,–,inactive,inactive,inactive,inactive,inactive,inactive,inactive,inactive,inactive,inactive
CCCOC(=O)c1ccccc1,inactive,inactive,inactive,inactive,inactive,inactive,inactive,inactive,inactive,inactive,inactive,inactive,inactive,inactive,inactive,inactive,inactive,inactive,inactive,–
O=C(O)c1cc2ccccc2cc1O,inactive,inactive,inactive,inactive,54.1 µM (active) and 54.5 µM (active),inactive,inactive,inactive,inactive,inactive,inactive,inactive,inactive,inactive,inactive,inactive,inactive,inactive,inactive,–
C[C@]12CC[C@@H]3c4ccc(O)cc4CC[C@H]3[C@@H]1C[C@@H](O)[C@@H]2O,–,inactive,–,inactive,inactive,inactive,–,inactive,inactive,inactive,inactive,inactive,inactive,inactive,inactive,inactive,inactive,inactive,12 µM (active) and 38.9 µM (active),inactive
CC1(C)OC[C@@H]2O[C@@]3(C(=O)O)OC(C)(C)O[C@H]3[C@@H]2O1,inactive,inactive,inactive,inactive,inactive,inactive,inactive,inactive,inactive,inactive,inactive,inactive,inactive,inactive,inactive,inactive,inactive,–,–,–
N#Cc1ccccc1,–,inactive,inactive,–,inactive,inactive,–,inactive,inactive,inactive,inactive,inactive,inactive,inactive,inactive,inactive,inactive,inactive,inactive,inactive
CCOC(=O)n1ccn(C)c1=S,inactive,inactive,inactive,inactive,inactive,inactive,inactive,inactive,inactive,inactive,inactive,inactive,inactive,inactive,inactive,inactive,inactive,inactive,inactive,–
CCO[Si](CCC#N)(OCC)OCC,inactive,inactive,inactive,inactive,inactive,inactive,–,inactive,inactive,inactive,inactive,inactive,inactive,inactive,inactive,inactive,inactive,inactive,inactive,–
Cc1ccc(S(=O)(=O)N=C=O)cc1,inactive,inactive,inactive,inactive,inactive,inactive,inactive,inactive,inactive,–,inactive,inactive,inactive,inactive,inactive,inactive,inactive,inactive,inactive,–
CC1(C)CC(N)CC(C)(CN)C1 (stereo not given),inactive,inactive,inactive,inactive,inactive,inactive,inactive,inactive,inactive,inactive,inactive,inactive,inactive,inactive,inactive,inactive,inactive,inactive,inactive,–
CC(=O)OCc1ccccc1,inactive,inactive,inactive,inactive,inactive,inactive,inactive,inactive,inactive,inactive,inactive,inactive,inactive,inactive,inactive,inactive,inactive,inactive,inactive,–
C=CCCCCCCCCC(=O)O,inactive,inactive,inactive,–,–,inactive,–,inactive,inactive,–,inactive,inactive,inactive,inactive,inactive,inactive,inactive,inactive,inactive,inactive
